Screening data deposited in PubChem by National Center for Advancing Translational Sciences (NCATS).
Only some compounds are listed: those with a hit (about 3.8% of all), similar ones and a draw of the others.
HepG2 tox = HepG2 cytotoxicity, counter-screen for TGF-b inhibitors. HepG2 CAGA-GFP viability, ATP luminescence, 18 h. Potency, µM (titrated, usually from 46.1 µM), without a hit: at the highest dose activity change, negative = cytotoxicity, most hits filed as cytotoxic. hit rate 0.76% among 410,000. AID 588856
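HepG2 CAGA-GFP cells (1000/well, DMEM with 1% FBS) received compound, then TGF-beta at 500 pg/mL final, and were incubated 18 hours at 37 degrees C. Viability was read by CellTiter-Glo luminescence. Media-only wells were set as complete cell-killing and DMSO as no toxicity.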
TGFb inhibitor = inhibitors of TGF-b signaling; HepG2 CAGA-GFP TGF-b/SMAD3 reporter, GFP fluorescence, 18 h; TGF-beta stimulated, 500 pg/mL final; Potency, µM (doses to about 46.1 µM), for the others: top-dose activity, negative = inhibition, most hits filed as inhibitors; hit rate 1.2% among 410,000; note: % is set by controls: 0 for no effect and ±100 for the full control effect; nearly all actives have a fitted effect of over 65% in size
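Read-out: total well GFP (ex488/em500-530) summed from mean per-cell fluorescence. Cells: HEPG2 CAGA-GFP, 1% FBS DMEM, 18 h at 37 degrees C with 500 pg/mL final TGF-beta. Unstimulated wells served as the full-inhibition control; stimulated DMSO wells = 0%.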
HT1080 IDH1KD tx = HT-1080 IDH1 knockdown cell toxicity (counter line) | hit rate 2% among 360,000 | HT-1080 IDH1 knockdown viability, ATP luminescence, 48 h | Potency, µM (highest dose often 46.1 µM), inactives show top-dose activity, negative = toxicity, actives largely listed as cytotoxic;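 note: 0% = DMSO wells and -100% = cell-free medium wells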
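Luminescent ATP read-out (CellTiter-Glo, 10 min at room temperature) after 48 h compound exposure at 37 °C gave viability of IDH1-knockdown HT-1080 cells. Activity was normalised to DMSO and cell-free wells, then fitted as concentration-response curves.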
ATXN2 expr inh = ATXN2 expression inhibition. HEK-293 ATXN2-luciferase reporter, luminescence, 24 h. Potency, µM (series often up to 57 µM), without a hit: at the top dose activity change, negative = inhibition, most hits filed as inhibitors. hit rate 0.72% among 360,000. AID 1745845; note: % is set by controls: 0 for no effect and ±100 for the full control effect; nearly all actives have a fitted effect of over 55% in size
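ATXN2-luciferase reporter cells (luciferase flanked by upstream and downstream ATXN2 gene portions) were treated 24 h at 37 °C with compounds at up to 57 uM. SteadyGlo luminescence gave expression; GF-AFC fluorescence gave viability.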
ATXN viability = cell viability loss in ATXN counter-screen | S2 cells (HEK-293 line with an ATXN2-luciferase reporter) viability, CellTiter-Fluor protease fluorescence, 24 h | Potency, µM (top dose mostly 56.7 µM), actives largely listed as cytotoxic | hit rate 0.49% among 400,000; note: nearly all actives have a fitted effect of over 40% in size
HT1080-NT tox = kills 2HG-producing HT-1080-NT fibrosarcoma cells; HT-1080-NT fibrosarcoma viability, CellTiter-Glo ATP luminescence, 48 h; hit rate 1.6% among 360,000; AID 686970; Potency, µM (series often up to 46.1 µM), inactives show at the highest dose activity, negative = less viability, actives largely listed as cytotoxic;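 note: NT is the 2HG producing partner of a matched IDH1 knockdown line; 0% = DMSO-treated cells and -100% = media-only wells without cells; nearly all actives have a fitted effect of over 55% in size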
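HT-1080-NT; 750 cells/well; 5% FBS RPMI; 48 h compound, 37 degrees C; CellTiter-Glo luminescence; curve fitting and curve-class assignment.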
Active calls of the source: *; i = inactive; ? = inconclusive; . = no result shown. Calls come from the whole dose curve; as a rule, active = well fitted curve in the direction sought with a large enough effect; inconclusive = small, poorly fitted or top-dose-only effect, or another doubt; inactive = no such curve, though single readings can be large; an effect the other way counts as inactive or inconclusive. Potency is the fitted concentration of half-maximal effect.

SMILES	HepG2 tox	TGFb inhibitor	HT1080 IDH1KD tx	ATXN2 expr inh	ATXN viability	HT1080-NT tox
O=C(CN1C(=O)C2(SCC(=O)N2c2cccc(Cl)c2)c2ccccc21)NCCc1ccccc1 (stereo not given)	-20%	11µM*	.	?	i	.
COc1ccc(-c2cc(C(=O)NCC(c3ccccc3)N(C)C)c3ccccc3n2)cc1OC (stereo not given)	-28%	2%	?	1%	?	?
O=S1(=O)C=C(Sc2nc3ccccc3s2)c2ccccc21	11µM*	2.8µM*	2.6µM*	?	7.1µM*	2.3µM*
COC(=O)N1C(=O)[C@@](Cc2ccccc2)(c2ccccc2)N1C(=O)OC	-97%	7.9µM*	-12%	?	?	-24%
Cc1ccc(-n2cc(CN3CCNC(=O)CC3)c(-c3ccc(F)cc3)n2)cc1	4%	-11%	-26%	0%	i	-1%
Cc1ccc(S(=O)(=O)Nc2ccc(Br)cc2C(NCC(=O)O)c2ccccc2)cc1 (stereo not given)	-4%	?	-12%	3%	i	-4%
O=C(N1CCOCC1)N1c2ccccc2Sc2ccccc21	-30%	-4%	14µM*	-21%	i	?
O=[N+]([O-])c1ccc(N=Nc2ccc(O)cc2O)cc1	-34%	?	5.8µM*	?	?	18µM*
Cc1ccc(OCC(=O)Nc2ccc(C(=O)OCc3cc(=O)n4c(C)csc4n3)cc2)cc1	-16%	-3%	.	.	.	.
COc1ccc(NC(=O)/C=C\C(=O)N(c2ccc(C(C)C)cc2)C(C(=O)NCc2ccco2)c2ccc(C)cc2)cc1 (stereo not given)	-32%	?	.	.	.	.
COC(=O)c1c(NC(=O)/C=C/C(=O)O)sc(Cc2ccccc2)c1C	-50%	?	?	?	i	-29%
CN1C(=O)/C(=C\c2ccccc2F)Sc2ccc(C(=O)NC3CCN(Cc4ccccc4)CC3)cc21	-98%	?	16µM*	?	i	21µM*
CCOc1ccc(NC(=O)c2nc(S(=O)(=O)Cc3ccccc3C)ncc2Cl)cc1	-101%	13µM*	.	.	.	.
C[C@@H](NC(=O)c1[nH]cnc1C(=O)Nc1ccccc1)c1ccccc1	-26%	14µM*	-25%	?	?	-19%
CCCN1C(=O)c2[nH]nc(-c3ccccc3O)c2C1c1ccc(OCc2ccccc2)c(OC)c1 (stereo not given)	-42%	13µM*	.	.	.	.
CCOc1ccccc1NC(=O)NCc1noc2ccc(C)cc12	-18%	4%	.	7%	i	.
Cc1cccc(/N=C/c2c(O)ccc3oc4c(c23)CCCC4)n1	1%	16µM*	-8%	-28%	i	-11%
COc1cc(/C=C/C=C2/CC/C(=C/C=C/c3ccc(O)c(OC)c3)C2=O)ccc1O	-61%	?	-10%	?	.	-11%
CC(C)n1ncc2c(C(=O)NCCOc3ccccc3F)cc(C3CC3)nc21	-26%	?	-8%	-9%	i	-3%
COc1ccc(C(=O)NCC(c2ccco2)N2CCc3ccccc32)cc1 (stereo not given)	0%	?	5.8µM*	-28%	?	4.1µM*
CC(=O)Nc1ccc(Oc2cnc3ccccc3n2)cc1	-1%	-8%	2.6µM*	6%	i	2.3µM*
c1ccc(CC[n+]2ccncc2)cc1	-21%	-4%	.	.	.	.
CC(=O)Nc1ccc(-c2ccnc3c2CC(C(=O)Nc2cccc(C(C)=O)c2)O3)cc1 (stereo not given)	-4%	7%	0%	3%	i	-11%
COc1ccc(CN2CCOc3ccc(CN4CCC(O)(c5cccnc5)CC4)cc3C2)c(C)c1C	.	.	.	.	i	.
CCn1c(/C=C/c2ccccc2)nc2ccccc21	-60%	-1%	?	56%	i	?
CCn1c(N)[n+](CC(=O)Nc2ccc(SC(F)F)cc2)c2ccccc21	14µM*	?	?	?	i	?
COc1ccc(C)cc1S(=O)(=O)n1cnc(C)c1	10%	21%	0%	0%	i	2%
CCN(CC)S(=O)(=O)c1ccc2[nH]cc(C(=O)NCCN3CCCCCC3)c(=O)c2c1	-6%	12%	7%	0%	i	0%
Cc1nc(N2CCC(C)CC2)c2c(C)c(C(=O)Nc3cccc(C(F)(F)F)c3)sc2n1	-1%	8%	?	.	i	?
